32 compounds from PubChem BioAssay AID492947 (National Center for Advancing Translational Sciences (NCATS), 2010) can be followed below.

Structures are written as SMILES. The whole screen tested about 330,000 compounds, of which about 80 (0.02%) were called active. For the sample, actives were picked, then their nearest neighbours and some compounds at random. A number with no mark means an inactive call. Calls come from the whole dose curve; as a rule, active = well fitted activation curve with a large enough effect; inconclusive = small, poorly fitted or top-dose-only effect; inactive = flat fitted curve, though single readings scatter.

In this test the target is Beta-2 adrenergic receptor (Homo sapiens) (UniProt P07550). The experiment in a line: qHTS assay of beta-arrestin-biased ligands of beta2-adrenergic receptor.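 Note: 0% = DMSO controls and full agonism = EC100 isoproterenol or metaproterenol; nearly all actives have a fitted effect of over 65% in size.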 To be noted: beta-arrestin recruitment to beta2AR, cell-based reporter; series mostly up to 46.1 µM; activation: at the top concentration. From the text: NIH Molecular Libraries Probe Production Network [MLPCN]
Beta-2 adrenergic receptor (Homo sapiens), sequence (P07550 whole entry, looked up): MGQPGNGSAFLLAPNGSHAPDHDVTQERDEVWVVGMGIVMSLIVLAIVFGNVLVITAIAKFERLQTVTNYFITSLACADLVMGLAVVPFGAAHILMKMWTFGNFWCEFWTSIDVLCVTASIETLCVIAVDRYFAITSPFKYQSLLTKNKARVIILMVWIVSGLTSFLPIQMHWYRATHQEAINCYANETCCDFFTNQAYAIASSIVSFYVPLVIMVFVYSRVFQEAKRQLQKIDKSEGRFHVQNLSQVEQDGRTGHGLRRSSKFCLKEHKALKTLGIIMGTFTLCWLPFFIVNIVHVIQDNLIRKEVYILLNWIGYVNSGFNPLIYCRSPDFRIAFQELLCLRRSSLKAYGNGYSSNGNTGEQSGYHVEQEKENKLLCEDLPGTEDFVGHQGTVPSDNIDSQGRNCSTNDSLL
NIH Chemical Genomics Center [NCGC]
PI: Bryan Roth and Bob Lefkowitz
The concept of biased agonism is an emerging concept of molecular pharmacology which proposes that seven transmembrane receptors (7TMRs) or G protein-coupled receptors (GPCRs), exist in multiple signaling conformations and complexes and that ligands (either agonists or antagonists) can induce signaling biased responses for distinct signal transduction cascades.
Furthermore, accumulating evidence over the last decade has drawn attention to a novel function of beta-arrestins as signal transducers that scaffold various signaling molecules upon activation of 7TMRs. […] This beta-arrestin-biased signaling presumably leads to distinct physiological outcomes from those by G protein activation.
Additionally, the active receptor conformations which […] on this beta-arrestin signaling are likely different from those activating G protein signaling
The goal of this screening project will be to discover and optimize novel beta-arrestin-biased ligands for beta2-AR signaling. A luminescent cell-based assay for beta2-AR-mediated agonism, known as the Tango assay, has been validated in which ligand binding of a recombinant beta2-AR and subsequent recruitment of a recombinant beta-arrestin lead to the release of the transcriptional activator tTA, which upregulates transcription of a tTA-responsive luciferase gene. […] Compounds were screened as a concentration-titration series that ranged from 46 microM to 0.6 nM.
NCGC Assay Protocol Summary:
Tango cells were dispensed into white, solid, tissue-culture-treated 1536-well plates at 1500 cells/well in DMEM, containing 1% fetal bovine serum (FBS). Then, 23 nL of compounds or DMSO were delivered to each well using a pin tool. Plates were incubated at 37 degrees C, 5% CO2 for 18 hr. Then 2.5 uL luminescent substrate mix (in-house prepared: 150 mM Tris-Cl, pH 7.6, 3 mM MgCl2, 1% Triton X-100, 5 mM DTT, 0.5 mM CoA, 0.15 mM ATP, 0.44 mM D-luciferin, final concentrations) was added to each well. Plates were then incubated for 15 minutes at room temperature, and subsequently measured on a ViewLux plate reader for luminescent signal using a clear filter with a 10 second exposure and 2x binning. The %Activity was determined from the corrected luminescence values.
Concentration-response curves were fitted to the signals arising from the resulting luminescence. The concentration-effect curves were then classified based on curve quality (r2), response magnitude and degree of measured activity, and compounds were subsequently categorized based on their curve class.
Keywords: biased agonism, beta2-AR, beta-arrestin, GPCR, 7TMR, Tango, luminescence, MLSMR, MLPCN, NIH Roadmap, qHTS, NCGC
On to `COC(=O)c1sc(SC)c(S(=O)(=O)C(C)C)c1N/N=C(\C#N)S(=O)(=O)c1ccccn1`, for which the “activation” value is -0.888%.
The figure for `Cc1ccc(CN2CCN(Cc3ccc(OCCO)cc3)CC2CCO)o1` (configuration not stated) is -0.418%; for `CCCCN=C1N/C(=C\c2ccco2)C(=O)N1c1ccccc1` it is 0.239%.
Then `C/C(=N\NC(=O)c1cc2c(s1)CCC(C)C2)c1cccnc1` (configuration not stated), with -0.278%; and `COC(=O)c1cccc(NC(=O)CN2CCC(NC(=O)c3cc(OC)c(OC)c(OC)c3)CC2)c1`, with -0.217%.
The figure for `COc1ccc(CC(NC(C)=O)C(=O)NC2CCN(C(=O)C3CC3)CC2)cc1OC` (configuration not stated) is 0.0754%; for `Cc1ccccc1-n1nc(C)c2c1N=C1C(Cl)=CC(Cl)=CN1C2c1ccc(C(=O)O)cc1` (configuration not stated) it is -0.645%; for `COc1nc(N=C(N)N)nc2c(C)cccc12` it is -0.842%.
`Cc1cc(OCCOc2cccc3cccnc23)c(C)cc1Cl`: the “activation” value is 0.256%.
`COc1ccc2c(c1)CCc1cn3ncc(C#N)c3nc1-2`: the “activation” value was -0.718%.
Take `C[C@H](CO)N1C[C@H](C)[C@@H](CN(C)C(=O)Nc2ccc3c(c2)OCO3)Oc2c(cccc2N(C)C)C1=O`: the “activation” value is -0.0114%.
For the compound `O=C(CN(Cc1ccccc1)C(=O)c1ccc2c(c1)OCCO2)NCc1ccc2c(c1)OCO2`, the “activation” value was -0.348%.
Consider `Cc1cccc(C(=O)NNC(=O)CSc2nnc(C(C)C)n2C)c1`, for which the “activation” value was 0.405%.
The figure for `COc1ccc(CC(=O)NCc2nnc(SCC(=O)Nc3ncc(C)s3)n2C)cc1` is -0.188%.
Take `CCCOc1ccc(C2=CSC3=NCCN23)cc1Cl`: the “activation” value was 0.319%.
Then `Cc1c(Cl)cccc1NC(=O)NCc1ccc(C)n1C`, with 0.368%; and `O=C(Cn1cncn1)N/N=C/c1c2ccccc2cc2ccccc12`, with 0.226%.
On to `COc1ccc2c(-c3ccccc3)cc(SCC(=O)N(C)C3CCS(=O)(=O)C3)nc2c1` (configuration not stated), for which the “activation” value was -1.89%.
Then `CCOC(=O)Cc1ncccc1C(=O)Nc1ccc(OC(F)(F)F)cc1`, with 0.342%.
Turning to `COC(=O)c1ccc(-c2c(-c3ccccc3)ncc3cc(OC)c(OC)cc23)cc1`, the “activation” value was 0.148%.
For the compound `CCN1CCCC1CNC(=O)Cn1cnc2ccc(S(=O)(=O)N3CCC(C)CC3)cc2c1=O` (configuration not stated), the “activation” value is -0.835%.
The figure for `CC1CCCCC1NC(=O)c1cc(=O)[nH]c2ccccc12` (configuration not stated) is 0.184%; for `Cc1ccsc1C(=O)OCC(=O)NCCc1ccccc1` it is -0.289%; for `COc1ccc(S(=O)(=O)N(C)CC(=O)N2CCCC2)cc1Cl` it is -0.204%.
Then `CCOc1ccc(C(C)=O)cc1COC(=O)c1cnc(Cl)c(Cl)c1`, with 0.0917%; and `CC1CCC2(CC1)NC(=O)N(Cc1nnc(-c3cccs3)o1)C2=O` (configuration not stated), with 0.245%; and `COC(=O)c1sc(NC(=O)COC(=O)C2CCC2)c(C(=O)OC)c1C`, with -0.283%.
The figure for `CC1(C)CC(N(Cc2ccccc2)C(=O)Cc2ccccc2)CCO1` (configuration not stated) is 0.0559%.
Take `CCOc1ccc(N(CC(=O)NCCc2ccc(F)cc2)S(=O)(=O)c2ccccc2)cc1`: the “activation” value is -0.258%.
Then `COc1ccc(-n2nnnc2SCC(=O)NCc2cccs2)cc1`, with 0.169%.
For `Cc1nnc(SCC(=O)Nc2ccc(S(=O)(=O)Nc3ccc(Cl)nn3)cc2)s1`, the “activation” value is -0.792%.
For the compound `CC1CCC(C(C)C)C(=O)/C1=C\c1ccc(NC(=O)CCC(=O)O)cc1` (configuration not stated), the “activation” value was -0.303%.
